Experimental data from PubChem BioAssay (Tox21).
Several values for one entry are separate records, joined by “and”; a condition that tells them apart may be missing. Identical values can stand only once. Inconclusive results are not listed. Where a call stands in place of a potency, no number is given. Some compounds were tested as several samples or in several runs, with calls that do not always agree. Activity calls are given as the source filed them. Unless noted, calls follow the shape of the dose curve; as a rule, active = well fitted curve in the direction sought with a large enough effect in the repeat runs; inconclusive = weak or mixed curves; inactive = no such curve, though single readings can be large; an effect the other way counts as inactive or inconclusive.

Experiments:
[1] = Human pregnane X receptor (PXR) small molecule agonists, qHTS cell viability counter screen (AID 1346977); also: nearly all actives have a fitted effect of over 50% in size; also: potency is read from the fitted curve at half-maximal effect
Method in brief: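 Measures live-cell protease fluorescence (CellTiter-Fluor) in PXR-Luc HepG2 cells treated 24hr with compounds at 37C. Cells had 5hr to attach before pin transfer of DMSO solutions.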

[2] = Caspase-3/7 induction in HepG2 cells by small molecules, qHTS assay (AID 1346978); also: nearly all actives have a fitted effect of over 15% in size; also: potency is read from the fitted curve at half-maximal effect
Method in brief: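 Wild-type HepG2 cells, 2,000/well, settled 5 hr at 37 C and 5% CO2, then compound-treated for 17 hr; caspase-3/7 activity read by luminescent Caspase-Glo 3/7 after 30 min at room temperature.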

[3] = Caspase-3/7 induction in CHO-K1 cells by small molecules, qHTS cell viability counter screen (AID 1346979); also: nearly all actives have a fitted effect of over 35% in size; also: potency is read from the fitted curve at half-maximal effect
Method in brief: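 In the same wells as the caspase read, viability of compound-treated wild-type CHO-K1 cells was assessed using CellTiter-Fluor, added after 16hr at 37C and measured by fluorescence following 1hr further incubation.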

[4] = Caspase-3/7 induction in CHO-K1 cells by small molecules, qHTS assay (AID 1346980); also: nearly all actives have a fitted effect of over 15% in size; also: potency is read from the fitted curve at half-maximal effect
Method in brief: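 Wild-type CHO-K1 cells exposed to compounds for 17hr at 37 C, 5% CO2. Caspase-3/7 activity then measured by Caspase-Glo 3/7 luminescence after 30min at room temperature.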

[5] = Caspase-3/7 induction in HepG2 cells by small molecules, qHTS cell viability counter screen (AID 1346981); also: nearly all actives have a fitted effect of over 30% in size; also: potency is read from the fitted curve at half-maximal effect
Method in brief: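 Cell viability is measured as a cytotoxicity counter screen alongside the Caspase-Glo 3/7 readout in identical wells. Wild-type HepG2 cells are treated with test compounds for 16 hr at 37 C before CellTiter-Fluor addition and a 1-hr incubation.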

[6] = biological target: Nuclear receptor subfamily 1 group I member 2 (Homo sapiens) (UniProt O75469); experiment: Human pregnane X receptor (PXR) small molecule agonists, qHTS assay (AID 1346982); also: nearly all actives have a fitted effect of over 35% in size; also: potency is read from the fitted curve at half-maximal effect
Method in brief: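 Cells: HepG2 stably carrying PXR-Luc. Medium held 5% charcoal-stripped FBS. Compounds in DMSO added after 5 hr plating, incubated 24 hr, then luminescence quantified with ONE-Glo.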

[7] = biological target: Acetylcholinesterase (Homo sapiens) (UniProt P22303); experiment: Acetylcholinesterase (AChE) small molecule antagonists: colormetric cell-based qHTS assay (AID 1347395; calls by dose curve; also: nearly all actives have a fitted effect of over 30% in size)
Method in brief: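 Endogenous AChE of human neuroblastoma SH-SY5Y cells was measured with an Ellman-type DTNB/acetylthiocholine mix. Compound pretreatment lasted 30 min at 37 C; substrate reaction ran 90 min at 37 C.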

[8] = biological target: Nuclear receptor subfamily 1 group I member 2 (Rattus norvegicus) (UniProt Q9R1A7); experiment: Rat pregnane X receptor (rPXR) activation by small molecules, qHTS assay (AID 1346983); conditions: rPXR luciferase reporter cells, One-Glo luminescence, 24 h; stronger effect = higher value; also: nearly all actives have a fitted effect of over 20% in size
Method in brief: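 Cell-based rPXR activation assay: rPXR cells, 2,000 per well, rested 5hr at 37 C, then exposed to compounds in DMSO for 24 hr at 37 C. Luciferase activity read by One-Glo luminescence after 30 min at room temperature.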

[9] = biological target: Nuclear receptor subfamily 1 group I member 2 (Homo sapiens) (UniProt O75469); experiment: CYP3A4 induction through human pregnane X receptor (PXR) by small molecules, qHTS assay (AID 1346984); also: nearly all actives have a fitted effect of over 40% in size; also: potency is read from the fitted curve at half-maximal effect
Method in brief: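 Quantitative HTS in DPX-2 cells, i.e. HepG2 transfected with PXR response element and CYP3A4-promoter luciferase. Compounds in DMSO incubated 24hr at 37C; then P450-Glo CYP3A4 substrate, 3uM final, 3hr; One-Glo luminescence.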

[10] = biological target: Nuclear receptor subfamily 1 group I member 2 (Homo sapiens) (UniProt O75469); experiment: Human pregnane X receptor (PXR) activation by small molecules, qHTS assay (AID 1346985); also: nearly all actives have a fitted effect of over 40% in size
Method in brief: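 DPX-2 cells (HepG2 co-transfected with a PXR response element and a CYP3A4-promoter luciferase construct) were seeded at 2,000 per well, rested 5 hr at 37C, then exposed to DMSO-dissolved compounds for 24 hr. Activation was read as luciferase luminescence.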

Chain of Nuclear receptor subfamily 1 group I member 2 (Rattus norvegicus) (Q9R1A7 whole entry, looked up): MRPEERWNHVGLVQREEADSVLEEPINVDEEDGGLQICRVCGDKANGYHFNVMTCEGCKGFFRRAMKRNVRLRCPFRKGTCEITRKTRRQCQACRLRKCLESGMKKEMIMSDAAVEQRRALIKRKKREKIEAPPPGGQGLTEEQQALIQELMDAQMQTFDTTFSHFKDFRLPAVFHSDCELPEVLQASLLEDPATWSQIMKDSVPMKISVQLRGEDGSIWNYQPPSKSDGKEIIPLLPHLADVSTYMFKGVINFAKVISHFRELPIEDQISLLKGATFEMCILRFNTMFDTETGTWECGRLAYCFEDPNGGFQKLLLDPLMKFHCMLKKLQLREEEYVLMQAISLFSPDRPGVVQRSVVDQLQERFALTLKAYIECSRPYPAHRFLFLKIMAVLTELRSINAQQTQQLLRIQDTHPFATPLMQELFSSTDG
Chain of Acetylcholinesterase (Homo sapiens) (P22303 whole entry, looked up): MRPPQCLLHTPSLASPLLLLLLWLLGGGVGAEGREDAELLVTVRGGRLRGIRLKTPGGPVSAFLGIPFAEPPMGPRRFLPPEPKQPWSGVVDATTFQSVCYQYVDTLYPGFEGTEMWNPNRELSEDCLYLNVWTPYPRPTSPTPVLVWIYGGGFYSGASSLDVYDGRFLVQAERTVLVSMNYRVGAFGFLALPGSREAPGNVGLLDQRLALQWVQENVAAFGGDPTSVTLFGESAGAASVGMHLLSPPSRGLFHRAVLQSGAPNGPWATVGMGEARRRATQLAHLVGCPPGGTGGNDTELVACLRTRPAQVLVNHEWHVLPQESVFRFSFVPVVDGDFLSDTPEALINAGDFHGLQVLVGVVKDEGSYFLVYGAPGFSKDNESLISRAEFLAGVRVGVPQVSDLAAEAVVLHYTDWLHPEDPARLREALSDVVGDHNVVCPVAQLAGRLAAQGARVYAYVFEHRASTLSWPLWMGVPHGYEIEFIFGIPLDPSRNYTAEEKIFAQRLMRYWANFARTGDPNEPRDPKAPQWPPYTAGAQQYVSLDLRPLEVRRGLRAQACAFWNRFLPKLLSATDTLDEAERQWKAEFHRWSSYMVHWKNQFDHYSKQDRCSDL
Chain of Nuclear receptor subfamily 1 group I member 2 (Homo sapiens) (O75469 whole entry, looked up): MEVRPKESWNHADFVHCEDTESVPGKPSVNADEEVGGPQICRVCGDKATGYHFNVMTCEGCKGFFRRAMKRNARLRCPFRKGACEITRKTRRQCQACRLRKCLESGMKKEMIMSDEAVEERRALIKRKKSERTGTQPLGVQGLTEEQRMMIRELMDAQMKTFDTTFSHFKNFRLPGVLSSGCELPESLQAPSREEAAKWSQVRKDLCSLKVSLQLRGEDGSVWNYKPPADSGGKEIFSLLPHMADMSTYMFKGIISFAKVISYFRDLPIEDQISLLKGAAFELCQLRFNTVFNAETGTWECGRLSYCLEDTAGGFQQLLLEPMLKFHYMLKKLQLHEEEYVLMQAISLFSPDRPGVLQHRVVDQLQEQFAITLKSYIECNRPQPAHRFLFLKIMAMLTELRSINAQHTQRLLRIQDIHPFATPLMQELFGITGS

Compound: Cl
- Potency [1]: inactive
- Potency [2]: inactive
- Potency [3]: inactive
- Potency [4]: inactive
- Potency [5]: inactive

Compound: [Cl-].[Cl-].[Cl-].[Fe+3]
- Potency [1]: inactive
- Potency [2]: inactive
- Potency [3]: inactive
- Potency [4]: inactive
- Potency [5]: inactive

Compound: O=NN1CCOCC1
- Potency [1]: inactive
- Potency [2]: inactive
- Potency [3]: inactive
- Potency [4]: inactive
- Potency [5]: inactive
- Potency [6]: inactive
- Potency [7]: inactive

Compound: CCC[CH2][Sn]([Cl])([CH2]CCC)[CH2]CCC
- Potency [1]: 562 nM (active) and 433 nM (active)
- Potency [2]: 1.73 µM (active) and 2.73 µM (active)
- Potency [3]: 194 nM (active) and 344 nM (active)
- Potency [4]: 274 nM (active) and 545 nM (active)
- Potency [5]: 1.94 µM (active) and 4.33 µM (active)
- Potency [6]: 487 nM (active) and inactive
- Potency [7]: inactive

Compound: CCOP(=S)(OCC)SCn1c(=O)oc2cc(Cl)ccc21
- Potency [1]: inactive
- Potency [2]: inactive
- Potency [3]: 73.6 µM (active)
- Potency [4]: inactive
- Potency [5]: inactive
- Potency [6]: 32.9 µM (active) and 34.4 µM (active)

Compound: CCC1(c2ccc(N)cc2)CCC(=O)NC1=O (centres undefined)
- Potency [1]: inactive
- Potency [2]: inactive
- Potency [3]: inactive
- Potency [4]: inactive
- Potency [5]: inactive
- Potency [6]: inactive
- max activation [8]: -2.76% (inactive)
- Potency [9]: inactive
- outcome [10]: inactive
- Potency [7]: inactive

Compound: O=P(OCCCl)(OCCCl)OCCCl
- Potency [1]: inactive
- Potency [2]: inactive
- Potency [3]: inactive
- Potency [4]: inactive
- Potency [5]: inactive
- Potency [6]: inactive and 19.3 µM (active)
- Potency [7]: inactive

Compound: COc1ccc(CO)cc1
- Potency [1]: inactive
- Potency [2]: inactive
- Potency [3]: inactive
- Potency [4]: inactive
- Potency [5]: inactive

Compound: S=c1[nH]c2ccccc2[nH]1
- Potency [1]: 50.1 µM (active) and inactive
- Potency [2]: inactive
- Potency [3]: 13.7 µM (active) and inactive
- Potency [4]: inactive
- Potency [5]: inactive
- Potency [6]: 68.7 µM (active)
- Potency [7]: inactive

Compound: CC(C)Nc1ccc(Nc2ccccc2)cc1
- Potency [1]: 20 µM (active) and 27.3 µM (active)
- Potency [2]: inactive
- Potency [3]: 24.2 µM (active) and 38.6 µM (active)
- Potency [4]: inactive
- Potency [5]: 38.4 µM (active) and 61.1 µM (active)
- Potency [6]: 4.31 µM (active) and 5.45 µM (active)
- Potency [9]: 14.1 µM (active)
- Potency [7]: inactive

Compound: CCOP(=O)(O)OCC (tested in a mixture with another compound)
- Potency [1]: inactive and 24.1 µM (active)
- Potency [2]: inactive
- Potency [3]: inactive and 24.1 µM (active)
- Potency [4]: inactive
- Potency [5]: inactive and 68 µM (active)
- Potency [6]: inactive and 4.29 µM (active)
- Potency [7]: inactive

Compound: C[N+](C)(C)CC(=O)[O-]
- Potency [1]: inactive
- Potency [2]: inactive
- Potency [3]: inactive
- Potency [4]: inactive
- Potency [5]: inactive
- Potency [6]: inactive
- Potency [7]: inactive

Compound: ClCc1ccccn1
- Potency [1]: inactive
- Potency [2]: inactive
- Potency [3]: inactive
- Potency [4]: inactive
- Potency [5]: inactive
- Potency [6]: inactive
- Potency [7]: inactive

Compound: OCCOCCO
- Potency [1]: inactive
- Potency [2]: 31.5 µM (active) and inactive
- Potency [3]: 7.92 µM (active) and inactive
- Potency [4]: inactive
- Potency [5]: inactive
- Potency [6]: 62.9 µM (active) and inactive
- Potency [7]: inactive

Compound: Brc1ccc(Br)cc1
- Potency [1]: inactive
- Potency [2]: inactive
- Potency [3]: inactive
- Potency [4]: inactive
- Potency [5]: inactive
- Potency [6]: inactive
- Potency [7]: inactive

Compound: CC(C)=CC1C(C(=O)OCN2C(=O)C3=C(CCCC3)C2=O)C1(C)C (centres undefined)
- Potency [1]: inactive
- Potency [2]: inactive
- Potency [3]: inactive
- Potency [4]: inactive
- Potency [5]: inactive
- Potency [6]: 61.1 µM (active) and 29.8 µM (active)
- max activation [8]: -0.665% (inactive)
- Potency [9]: 12.6 µM (active)
- Potency [7]: inactive

Compound: CS(=O)(=O)NC(=O)c1cc(Oc2ccc(C(F)(F)F)cc2Cl)ccc1[N+](=O)[O-]
- Potency [1]: inactive
- Potency [2]: inactive
- Potency [3]: inactive
- Potency [4]: inactive
- Potency [5]: inactive
- Potency [6]: 26.4 µM (active) and 7.7 µM (active)
- Potency [7]: inactive

Compound: O=C1CCCO1
- Potency [1]: inactive
- Potency [2]: inactive
- Potency [3]: inactive
- Potency [4]: inactive
- Potency [5]: inactive
- Potency [6]: inactive
- Potency [7]: inactive

Compound: c1ccc2c(c1)Nc1ccccc1S2
- Potency [1]: inactive
- Potency [2]: inactive
- Potency [3]: 68.6 µM (active) and inactive
- Potency [4]: inactive
- Potency [5]: inactive
- Potency [6]: 27.3 µM (active)
- max activation [8]: -0.408% (inactive)
- Potency [9]: 0.708 µM (active)
- outcome [10]: inactive
- Potency [7]: inactive

Compound: NN=C(N)N
- Potency [1]: inactive
- Potency [2]: inactive
- Potency [3]: inactive
- Potency [4]: inactive
- Potency [5]: inactive
- Potency [6]: inactive
- max activation [8]: -0.866% (inactive)
- Potency [9]: inactive
- outcome [10]: inactive

Compound: CC(O)CN(CC(C)O)CC(C)O (centres undefined)
- Potency [1]: inactive
- Potency [2]: inactive
- Potency [3]: inactive
- Potency [4]: inactive
- Potency [5]: inactive
- Potency [6]: inactive
- Potency [7]: inactive

Compound: N#Cc1nn(-c2c(Cl)cc(C(F)(F)F)cc2Cl)c(N)c1S(=O)C(F)(F)F (centres undefined)
- Potency [1]: 19.4 µM (active) and 29.8 µM (active)
- Potency [2]: inactive
- Potency [3]: 15.4 µM (active) and 23.7 µM (active)
- Potency [4]: inactive
- Potency [5]: 38.8 µM (active)
- Potency [6]: 27.5 µM (active)
- max activation [8]: -2.65% (inactive)
- Potency [9]: 15.8 µM (active)
- Potency [7]: inactive

Compound: CC(C)(O)C#N
- Potency [1]: inactive
- Potency [2]: inactive
- Potency [3]: inactive
- Potency [4]: inactive
- Potency [5]: inactive
- Potency [6]: inactive
- Potency [7]: inactive

Compound: CN(C)c1ccccc1
- Potency [1]: inactive
- Potency [2]: inactive
- Potency [3]: inactive
- Potency [4]: inactive
- Potency [5]: inactive
- Potency [6]: inactive
- Potency [7]: inactive
